Measurements: PubChem BioAssay (Tox21)
Records with an inconclusive call do not appear. A number with no mark means an inactive call. Activity calls are given as the source filed them. Calls come from the whole dose curve; as a rule, active = well fitted activation curve with a large enough effect in the repeat runs; inconclusive = weak or mixed curves, or effect the other way; inactive = no such curve, though single readings can be large or run the other way.

Assay: qHTS assay to identify small molecule agonists of the estrogen related receptor signaling pathway with the pleiotropic PPARgamma coactivator (PGC) from Tox21 10K library (AID 1224842); note: nearly all actives have a fitted effect of over 15% in size
Settings: PGC/ERR reporter cell line, luciferase ONE-Glo, 18 h; series mostly up to 92.4 µM; activation: at the top concentration
Description: National Center for Advancing Translational Sciences [NCATS] NIH Chemical Genomics Center [NCGC] U.S. Environmental Protection Agency [EPA] National Institutes of Environmental Health Sciences [NIEHS] National Toxicology Program [NTP] Assay overview: Estrogen related receptors (ERRs), the first orphan nuclear receptors discovered, play an important role in the control of cellular energy metabolism. ERRs are required for high-energy production in response to the environmental challenges. The pleiotropic PPARgamma coactivator (PGC) is a major partner of ERR and a key regulator in energy homeostasis. Together they have been implicated in the etiology of metabolic disorders such as Type 2 diabetes and metabolic syndrome. ERR-alpha was also identified as an adverse marker for breast cancer progression; ERR-alpha-positive tumors have a poor prognosis. To screen and to identify environmental compounds that perturb the PGC/ERR signaling pathways could provide valuable information for potential therapeutic or preventive measures in the treatment of metabolic disease. For identifying PGC/ERR agonists, PGC/ERR cell line (provided by NTP) has been used to screen Tox21 10K library.
Assay Protocol Summary: The PGC/ERR cells were dispensed at 2,000 cells/5 ul/well in 1536-well white plates using a Multidrop dispenser. After the assay plates were incubated at a 37 C/5% CO2 incubator for 6 hours, 23 nL of compounds dissolved in DMSO, positive and negative controls or DMSO only was transferred to the assay plate by a pin tool. The plates were incubated at 37 C for 18 hours. 4 ul/well of One-Glo reagent was added into the assay plates using a Flying Reagent Dispenser. After 30-minute incubation at room temperature, the luminescence intensity in the plates was measured using a ViewLux plate reader.
% is set by controls: 0 for no effect and ±100 for the full control effect; potency is the fitted concentration of half-maximal effect.

SMILES	activation	Potency
Nc1nc(N)c(N)c(N)n1	-5.97%	–
CCCCN(CCCC)C(=S)[S-].CCCCN(CCCC)C(=S)[S-].[Ni+2]	2.43% [at 42.5 µM]	–
O=c1[nH]c(Cl)c(Cl)cc1Cl	-13.3%	–
Brc1cccc(-c2ccccc2)c1	1.53%	–
CCC[CH2][Sn]([CH2]CCC)([O]C(C)=O)[O]C(C)=O	-38.7%	–
CCC(OC(C)=O)C(CC(C)NC)(c1ccccc1)c1ccccc1 (stereo not given)	-8.92%	–
COP(=O)(OC)O/C(=C\Cl)c1cc(Cl)c(Cl)cc1Cl	-28.7%	–
O=[N+]([O-])c1ccc(Cl)c(Cl)c1Cl	-4.87%	–
Cc1nn(-c2cc(NS(C)(=O)=O)c(Cl)cc2Cl)c(=O)n1C(F)F	-4.93%	–
CCCCCCC[CH2][Sn]([Cl])([Cl])[CH2]CCCCCCC	-23.6%	–
COC(=O)N(OC)c1ccccc1COc1ccn(-c2ccc(Cl)cc2)n1	-19.5%	–
BrCC(Br)(Br)Br	-0.623%	–
O=C(CCCCl)c1ccc(F)cc1	9.5% [at 42.5 µM]	–
CC(Cc1ccc(OCC(=O)O)cc1)NCC(O)c1csc(C(F)(F)F)n1 (stereo not given)	1.19%	–
Oc1cc(Cl)c(Cl)c(Cl)c1Cl	-24.1%	–
C[C@]12Cc3cn[nH]c3C[C@@H]1CC[C@@H]1[C@@H]2CC[C@@]2(C)[C@H]1CC[C@]2(C)O	-15.5% [at 42.5 µM]	–
COP(=S)(OC)Oc1ccc([N+](=O)[O-])c(C)c1	-18.1%	–
CCOP(=S)(OCC)SC(CCl)N1C(=O)c2ccccc2C1=O (stereo not given)	-0.302%	–
C=C(C)C(=O)[O][Sn]([CH2]CCC)([CH2]CCC)[CH2]CCC	-40.8%	–
O=c1[nH]c2cc(Cl)ccc2n1C1CCNCC1	-0.468% [at 42.5 µM]	–

SMILES	activation	Potency
O=[N+]([O-])c1ccccc1-c1ccccc1	4.86%	–
Fc1ccc(C(OCCN2CCN(CCCc3ccccc3)CC2)c2ccc(F)cc2)cc1	-30.2% [at 42.5 µM]	–
c1ccc2c(c1)cc1ccc3cccc4ccc2c1c34	–	22.1 µM (active)
Cc1c([N+](=O)[O-])cc2c(c1[N+](=O)[O-])C(C)(C)CC2(C)C	-20.1%	–
COP(=S)(OC)Oc1nc(Cl)c(Cl)cc1Cl	-3.66%	–
CCOP(=S)(NC(C)C)Oc1ccccc1C(=O)OC(C)C (stereo not given)	-17.8%	–
CCN1CCC2(CC1)COc1cc3c(cc12)N(C(=O)c1ccc(-c2ccc(-c4nnc(C)o4)cc2C)cc1)CC3	-36.5%	–
O=Cc1ccccc1	-0.852%	–
O=C1C2(Cl)C3(Cl)C4(Cl)C(Cl)(Cl)C5(Cl)C3(Cl)C1(Cl)C5(Cl)C24Cl (stereo not given)	–	inactive
COc1nc(C)nc(NC(=O)NS(=O)(=O)c2ccccc2Cl)n1	-0.36%	–
CN1CCc2cc(Cl)c(O)cc2[C@H]2c3ccccc3CC[C@@H]21	-8.28% [at 42.5 µM]	–
C#CC1(O)CCCCC1	2.3%	–
O=[N+]([O-])c1ccc(CCl)cc1	-14.9%	–
CCC(C)Nc1c([N+](=O)[O-])cc(C(C)(C)C)cc1[N+](=O)[O-] (stereo not given)	11.9%	–
COC(=O)/C=C(\C)OP(=O)(OC)OC	-17.6%	–
CCC1COC(Cn2cncn2)(c2ccc(Cl)cc2Cl)O1 (stereo not given)	-23.4%	–
O=NN(CCO)CCO	1.01%	–
CC(Cc1ccc2c(c1)OCO2)NO (stereo not given)	-0.0813%	–
CC(O)C(=O)[O][Hg][c]1ccccc1 (stereo not given)	-39%	–
[F][Sn]([c]1ccccc1)([c]1ccccc1)[c]1ccccc1	-36.7%	–
